Assay [1] is described as follows: qHTS drug screen for cell cycle checkpoint inhibitors in PARPi-resistant BRCA-mutant ovarian cancer cell lines. (AID 1963452). Note: potency is the fitted concentration of half-maximal effect. The conditions noted are these: PEO1/OlaR viability, CellTiter-Glo luminescence, 96 h; for Z-AUC: stronger effect = lower value. In short, it runs like this: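 PEO1, PEO4 and PEO1/OlaR ovarian cancer cells, 600 per well, exposed 96 h at 37C to a dilution series. Viability read by CellTiter-Glo luminescence, normalized to DMSO and empty wells; activity summarized as Z-AUC.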

The nature of assay [2]: qHTS Assay for Lipid Storage Modulators (AID 1519). For activity change, negative = inhibition: % is set by controls: 0 for no effect and ±100 for the full control effect. The note with it: Drosophila S3 cells, BODIPY lipid droplet/cell ratio, laser cytometry, cells loaded with oleic acid; for activity change, negative = inhibition: at 57.5 µM (top of the series). In short, it runs like this: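 Cells seeded at 5,000 per well were treated with compounds over a concentration series and loaded with oleic acid (400 uM, as added). Lipid droplet fluorescence (488 nm excitation, 500-530 nm channel) was read by laser-scanning cytometry and normalized to 20 uM Triacsin C.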
On the technique in general: In qHTS, concentration-response curves come from the screen itself.

Assay [3] can be described thus: Validation of Assay for Modulators of Lamin A Splicing (AID 1459; active = well fitted curve in the direction sought with a large enough effect in the signal ratio; the % refers to the signal ratio;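 note: cells exposed to compound for two days before reading; 0% is about no effect; ratio rise marks activators and ratio drop marks inhibitors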). Summed up: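 Readout: ratio of GFP (500-530 nm) to RFP (575-640 nm) total object intensity by 488 nm laser-scanning cytometry after 48 hrs. Cells were HeLa S3 clones carrying lamin A-EGFP minigene plus DsRed2 viability reporter; vehicle 0.5% DMSO final.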
Assay [4] has as its target ATP-dependent DNA helicase Q1 (Homo sapiens) (UniProt P46063). As to the kind of experiment: qHTS Validation Assay for Inhibitors of RecQ-Like Dna Helicase 1 (RECQ1) (AID 2353; active = well fitted curve in the direction sought with a large enough effect; an effect the other way counts as inactive or inconclusive;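 note: plate controls were DMSO vehicle for no effect and enzyme-free control for full effect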). Summed up:
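50 nM RECQ1T1 preincubated 15 min with compound in Tris pH 8.0 buffer with MgCl2, DTT, Tween-20 and 2.5 ug/ml poly(dI-dC); started with 200 nM TAMRA/BHQ-2 forked duplex and 2 mM ATP. Unwinding read as fluorescence (525/598 nm), two reads 2 h apart.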

For assay [5], the target named is Galactokinase (Homo sapiens) (UniProt P51570). As to the kind of experiment: qHTS Validation Assay for Inhibitors of Human Galactokinase (GALK) (AID 493189; active = well fitted curve in the direction sought with a large enough effect; an effect the other way counts as inactive or inconclusive; note: 0% is about no effect). Summed up:
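Luminescence from leftover ATP (Kinase-Glo Plus, 10 min) served as read-out after a 1 h room-temperature reaction of 5 nM GALK, 100 uM galactose and 35 uM ATP at pH8.0.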

Where [6] appears, read: measured here: PEO1 parental Z-AUC.
The mark [7] stands for this setting: measured here: cell count channel max response.
Setting [8] is: measured here: lipid channel max response.

Results filed as inconclusive are left out. Active and inactive are the calls of the source. Unless noted, calls come from the whole dose curve.

Chain of ATP-dependent DNA helicase Q1 (Homo sapiens) (P46063 whole entry, looked up): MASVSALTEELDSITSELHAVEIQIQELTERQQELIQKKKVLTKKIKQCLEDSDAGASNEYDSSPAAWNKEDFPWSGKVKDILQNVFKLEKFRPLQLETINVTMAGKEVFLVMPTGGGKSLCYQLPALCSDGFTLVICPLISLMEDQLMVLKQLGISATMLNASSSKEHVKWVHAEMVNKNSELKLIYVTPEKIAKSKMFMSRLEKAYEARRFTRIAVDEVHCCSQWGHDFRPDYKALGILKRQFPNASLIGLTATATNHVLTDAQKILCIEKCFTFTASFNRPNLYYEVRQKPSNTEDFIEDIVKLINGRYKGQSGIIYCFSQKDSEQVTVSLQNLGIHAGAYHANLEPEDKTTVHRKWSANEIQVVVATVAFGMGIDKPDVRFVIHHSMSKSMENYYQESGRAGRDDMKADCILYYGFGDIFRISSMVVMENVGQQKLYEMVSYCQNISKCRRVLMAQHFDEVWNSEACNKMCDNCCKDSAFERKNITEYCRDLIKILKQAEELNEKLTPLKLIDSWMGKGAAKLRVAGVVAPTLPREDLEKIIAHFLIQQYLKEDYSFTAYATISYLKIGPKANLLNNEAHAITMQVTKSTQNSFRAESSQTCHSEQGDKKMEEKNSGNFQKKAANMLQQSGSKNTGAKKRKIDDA
Chain of Galactokinase (Homo sapiens) (P51570 whole entry, looked up): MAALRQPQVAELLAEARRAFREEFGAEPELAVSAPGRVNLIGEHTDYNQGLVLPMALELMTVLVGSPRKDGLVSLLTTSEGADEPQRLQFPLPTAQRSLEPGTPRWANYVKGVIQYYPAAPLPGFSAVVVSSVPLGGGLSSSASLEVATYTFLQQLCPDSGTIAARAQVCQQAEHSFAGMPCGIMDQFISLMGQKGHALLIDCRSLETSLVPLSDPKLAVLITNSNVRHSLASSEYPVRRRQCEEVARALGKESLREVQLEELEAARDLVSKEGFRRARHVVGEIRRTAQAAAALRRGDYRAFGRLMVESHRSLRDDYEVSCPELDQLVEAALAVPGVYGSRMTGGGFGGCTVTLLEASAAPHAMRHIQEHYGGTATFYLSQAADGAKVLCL

Regarding `COC12C(COC(N)=O)C3=C(C(=O)C(C)=C(N)C3=O)N1CC1C2N1C` (stereo not drawn), the Z-AUC in assay [1] was -0.24 (inactive); in assay [1] (setting [6]) it was 0.0826; in assay [1] (measured here: PEO4 Z-AUC) it was -0.134.

With `C[C@@H]1CC[C@@]2(OC1)O[C@H]1C[C@H]3[C@@H]4CC=C5C[C@@H](O[C@@H]6O[C@H](CO)[C@@H](O[C@@H]7O[C@@H](C)[C@H](O)[C@@H](O)[C@H]7O)[C@H](O)[C@H]6O[C@@H]6O[C@@H](C)[C@H](O)[C@@H](O)[C@H]6O)CC[C@]5(C)[C@H]4CC[C@]3(C)[C@H]1[C@@H]2C`, the Z-AUC in assay [1] was 0.183 (inactive); in assay [1] (setting [6]), -0.31; in assay [1] (measured here: PEO4 Z-AUC), -0.496.

Take `CC(C)[C@]12O[C@H]1[C@@H]1O[C@@]13[C@@]1(C)CCC4=C(COC4=O)[C@@H]1C[C@@H]1O[C@@]13C2=O`: the Z-AUC is -1.63 (inactive) in assay [1], -0.566 in assay [1] (setting [6]) and -1.17 in assay [1] (measured here: PEO4 Z-AUC).

Regarding `CN1C(=O)[C@@H](NC(=O)[C@H](CCC(F)(F)F)[C@H](CCC(F)(F)F)C(N)=O)N=C(c2ccccc2)c2ccccc21`, the Z-AUC was -0.603 (inactive) in assay [1], 0.158 in assay [1] (setting [6]) and -0.105 in assay [1] (measured here: PEO4 Z-AUC).

Take `CC(C)(O)/C=C\C(=O)[C@](C)(O)[C@H]1[C@H](O)C[C@]2(C)[C@@H]3CC=C4[C@@H](C=C(O)C(=O)C4(C)C)[C@]3(C)C(=O)C[C@@]12C`: the figures for the Z-AUC in assay [1], in assay [1] (setting [6]) and in assay [1] (measured here: PEO4 Z-AUC) were -2.52 (inactive), -1.67 and -2.46, respectively.

In the case of `C[C@@]12OC(=O)[C@]1([C@@H](O)[C@@H]1C=CCCC1)NC(=O)[C@@H]2CCCl`, the values for the Z-AUC in assay [1], in assay [1] (setting [6]) and in assay [1] (measured here: PEO4 Z-AUC) were -0.972 (inactive), -1.61 and -1.64, respectively.

For the compound `C[C@@H](C1CC[C@@]2(O)C3=CC(=O)[C@@H]4C[C@@H](O)[C@@H](O)C[C@]4(C)[C@H]3CC[C@]12C)[C@H](O)CCC(C)(C)O` (stereo partly drawn), the values for the Z-AUC in assay [1], in assay [1] (setting [6]) and in assay [1] (measured here: PEO4 Z-AUC) were 0.596 (inactive), 0.976 and 1.02, respectively.

With `N#CC(O[C@@H]1O[C@H](CO[C@@H]2O[C@H](CO)[C@@H](O)[C@H](O)[C@H]2O)[C@@H](O)[C@H](O)[C@H]1O)c1ccccc1` (stereo partly drawn), the Z-AUC in assay [1] was 0.897 (inactive); in assay [1] (setting [6]), 0.644; in assay [1] (measured here: PEO4 Z-AUC) it was 0.881.

`Cn1c(/C=C/CO)c(CO)c2c1C(=O)C=C(N1CC1)C2=O`: the figures for the Z-AUC in assay [1], in assay [1] (setting [6]) and in assay [1] (measured here: PEO4 Z-AUC) were -0.176 (inactive), -0.939 and -0.899, respectively.

Take `Cc1[nH]ncc1-c1cc2nc([C@@H]3CC4CCN3CC4)[nH]c(=O)c2s1`: the Z-AUC in assay [1] was 0.732 (inactive); in assay [1] (setting [6]), 0.621; in assay [1] (measured here: PEO4 Z-AUC), 0.645.

On to `C/C=C(\C)C(=O)N[C@@H](c1ccccc1)[C@@H](O)C(=O)O[C@H]1C[C@@]2(O)[C@@H](OC(=O)c3ccccc3)[C@@H]3[C@]4(OC(C)=O)CO[C@@H]4C[C@H](O)[C@@]3(C)C(=O)[C@H](OC(C)=O)C(=C1C)C2(C)C`, for which the Z-AUC in assay [1] was -2.81 (inactive); in assay [1] (setting [6]), -2.97; in assay [1] (measured here: PEO4 Z-AUC), -3.26.

For `O=C(O)CNC(=O)C1C(=O)N(C2CCCCC2)C(=O)N(C2CCCCC2)C1=O`, the Z-AUC in assay [1] was 0.43 (inactive); in assay [1] (setting [6]) it was 0.47; in assay [1] (measured here: PEO4 Z-AUC), 0.437.

With `COc1cc2cc(c1Cl)N(C)C(=O)C[C@H](OC(=O)C(C)C)[C@]1(C)O[C@@H]1[C@H](C)[C@@H]1C[C@@](O)(NC(=O)O1)[C@H](OC)/C=C/C=C(\C)C2`, the Potency in assay [1] is 549 nM (active). Further, the Z-AUC in assay [1] (setting [6]) was -2.8; in assay [1] (measured here: PEO4 Z-AUC) it was -2.84.

Take `Cn1c(COP(=O)(NCCBr)NCCBr)cnc1[N+](=O)[O-]`: the Z-AUC is 0.865 (inactive) in assay [1], 0.833 in assay [1] (setting [6]) and 1.09 in assay [1] (measured here: PEO4 Z-AUC).

`CO/C1=C/C(C)=C\[C@@H](C)[C@@H](O)[C@@H](C)C/C(C)=C\C=C/[C@H](OC)[C@@H]([C@@H](C)[C@@H](O)[C@H](C)[C@@]2(O)C[C@@H](O)[C@H](C)[C@@H](C(C)C)O2)OC1=O`: the values for the Z-AUC in assay [1], in assay [1] (setting [6]) and in assay [1] (measured here: PEO4 Z-AUC) were -2.07 (inactive), -2.1 and -2.32, respectively.

Consider `CO[C@H]1CCC(O[C@H]2C[C@H]([C@]3(C)CC[C@]4(C[C@H](O)[C@@H](C)[C@@H]([C@@H](C)/C=C(\C)C(=O)[C@H](C)C[C@H](C)C(=O)O)O4)O3)O[C@]3(O[C@@H]([C@H]4O[C@@](O)(CO)[C@H](C)C[C@@H]4C)C[C@@H]3C)[C@@H]2C)O[C@@H]1C` (stereo partly drawn), for which the Z-AUC was -1.49 (inactive) in assay [1], -1.68 in assay [1] (setting [6]) and -1.99 in assay [1] (measured here: PEO4 Z-AUC).

As for `CC(=O)OC[C@H]1O[C@@H]([S-])[C@H](OC(C)=O)[C@@H](OC(C)=O)[C@@H]1OC(C)=O.CC[PH+](CC)CC.[Au]`, the Z-AUC in assay [1] is -0.477 (inactive); in assay [1] (setting [6]), -0.483; in assay [1] (measured here: PEO4 Z-AUC) it was -0.599.

Take `CCCCCCC(C)(C)c1cc(O)c2c(c1)OC(C)(C)C1CC=C(CO)C[C@H]21` (stereo partly drawn): the Z-AUC was 1.02 (inactive) in assay [1], 0.553 in assay [1] (setting [6]) and 0.644 in assay [1] (measured here: PEO4 Z-AUC).

Consider `C[C@]12COC(=O)C[C@@H]1CC[C@@H]1[C@@H]2CC[C@@]2(C)[C@H]1CC[C@]2(C)O`, for which the figures for the Z-AUC in assay [1], in assay [1] (setting [6]) and in assay [1] (measured here: PEO4 Z-AUC) were 0.596 (inactive), 0.611 and 0.327, respectively.

As for `O=C1CC(c2ccc(O)cc2)Oc2cc(O)cc(O)c21` (stereo not drawn), in assay [2], the activity change, negative = inhibition is 9.01% (inactive). Moreover, the max response in assay [2] (setting [7]) is -5.6%; in assay [2] (setting [8]) it was 4.14%.

With `C=C(C)[C@@H]1CCC(C)=C[C@H]1c1c(O)cc(CCCCC)cc1O`, the Z-AUC in assay [1] is -0.487 (inactive); in assay [1] (setting [6]), 0.125; in assay [1] (measured here: PEO4 Z-AUC) it was 0.904.

For `Cc1c(N)nc([C@H](CC(N)=O)NC[C@@H](N)C(N)=O)nc1C(=O)N[C@H](C(=O)N[C@@H](C)[C@H](O)[C@@H](C)C(=O)N[C@@H](C(=O)NCCc1nc(-c2nc(C(=O)NCCC[S+](C)C)cs2)cs1)[C@@H](C)O)C(O[C@H]1O[C@H](CO)[C@H](O)[C@@H](O)[C@H]1O[C@H]1O[C@H](CO)[C@@H](O)[C@H](OC(N)=O)[C@@H]1O)c1cnc[nH]1` (stereo partly drawn), the Z-AUC in assay [1] was -0.673 (inactive); in assay [1] (setting [6]), -1.76; in assay [1] (measured here: PEO4 Z-AUC) it was 0.233.

Take `CN1C[C@@H](CS(=O)(=O)N(C)C)C[C@@H]2c3cccc4c3c(cn4C)C[C@H]21`: the outcome in assay [3], in assay [4] and in assay [5] was inactive.

For `CCCN(CCC)[C@@H]1CCc2c(F)ccc(O)c2C1`, the call in assay [3], in assay [4] and in assay [5] was inactive.

Turning to `COc1cc(C=C(C#N)C#N)cc(O)c1O`, the result in assay [3], in assay [4] and in assay [5] was inactive. Further, the activity change, negative = inhibition in assay [2] was -2.14% (inactive). Also, the max response came to 23.5% in assay [2] (setting [7]) and 22.3% in assay [2] (setting [8]).

(Values after PubChem BioAssay (NCATS).)
